# ssDAF12 agonist: S. stercoralis DAF-12 activation, primary screen; activation, % at 6.8 µM; AID 652126; actives 1% (n = 370,000); HEK293 ssDAF-12/GRIP1 lit1-tk-luc reporter, luminescence; % of 3 µM dafachronic acid response;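 active = activation above the mean over all tested compounds plus 3 SD, cut at about 0.9% in these data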;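 also: 0% = DMSO-only wells and 100% = 3 µM delta7-dafachronic acid wells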
# hcDAF12 agonist: H. contortus DAF-12 activation, primary screen; actives 1.4% (n = 370,000); activation, % at 6.8 µM; HEK293 hcDAF-12 lit1-tk-luc reporter, luminescence; 0% DMSO, 100% Δ7-dafachronic acid;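 active = activation above the mean of all tested compounds plus 3 SD, cut at about 5.5% in these data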;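 also: 100% = response to 3 µM Δ7-dafachronic acid high control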
# hgDAF-12 ag: agonists of H. glycines DAF-12 nuclear receptor | actives 1.8% (n = 370,000) | HEK293 GAL4-hgDAF12 UAS-luciferase reporter, agonist luminescence; normalized to butyrate control | activation, % at 6.8 µM | AID 687014;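 active = activation above a cutoff set at the mean of all screened compounds plus 3 SD, cut at about 10% in these data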;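 also: 0% = DMSO wells and 100% = sodium butyrate wells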
# DAX1 inh: blocks DAX1 repression of SF-1 activated StAR promoter | actives 1.1% (n = 370,000) | HEK293T StAR-luciferase reporter, SF-1/DAX-1 repression relief | inhibition, % at 6.8 µM | AID 652010;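 active = inhibition above the mean over all tested compounds plus 3 SD, cut at about 3.6% in these data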;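 also: 0% = DAX-1 cells with DMSO and 100% = cells lacking DAX-1 with DMSO; higher inhibition means more luminescence from relief of DAX-1 repression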
# Wnt bcat act: Wnt/beta-catenin pathway activation; Wnt/beta-catenin reporter cell assay, activator, plate reader; activation, % at 9.35 µM; actives 1.2% (n = 300,000); in the data active = activation above about 30%, passing the limit was not always enough;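 also: 0% = neutral control wells and 100% = positive control wells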
# esBAF inh: SWI/SNF esBAF complex inhibition; mouse ES cells, Bmi1-luciferase knock-in reporter, 24 h; 100% = twice the neutral-well signal; reporter increase, % at 12.5 µM; actives 2% (n = 350,000); in the data active = activation above about 40%;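 also: 0% = median of the plate's neutral control wells and 100% = double that signal; a rise in the Bmi1 reporter signal indicates esBAF inhibition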
# Active calls of the source: *; ? = inconclusive; nt = no result given. Hits are enriched below; roughly 4.2% of the tested compounds scored in any of these assays.
SMILES,ssDAF12 agonist,hcDAF12 agonist,hgDAF-12 ag,DAX1 inh,Wnt bcat act,esBAF inh
CCCC#Cc1cnc2c(c1)C(=O)N([C@H](C)CO)C[C@H](C)[C@H](CN(C)C(=O)c1cccc(F)c1)O2,nt,nt,nt,nt,nt,1
COc1ccc(CSc2nnnn2-c2ccccc2)cc1,-1,-1,-1,-1,nt,5
COc1ccc(NC(=O)Nc2ccc3c(c2)C(=O)N([C@@H](C)CO)C[C@@H](C)[C@H](CN(C)C)OCCCC[C@@H](C)O3)cc1,nt,nt,nt,nt,nt,-1
O=C(COC(=O)Cn1cnc2ccccc2c1=O)Nc1ccc(Cl)c(C(F)(F)F)c1,1.5*,-1,-3,0,-3,nt
C[C@@H]1CN([C@@H](C)CO)C(=O)Cc2cc(NC(=O)CCC(F)(F)F)ccc2O[C@@H]1CN(C)Cc1ccc(Oc2ccccc2)cc1,nt,nt,nt,nt,nt,0
COc1cc(N=Nc2ccc3ccccc3c2)ccc1O,1.7*,6,9,2,?,-1
O=C(O)c1ccccc1SCc1cn2ccccc2n1,-1,2,-2,0,-2,nt
CC1(C)CC(=O)C2=C(C1)OC(N)=C(C#N)[C@@H]2c1ccccc1[N+](=O)[O-],1.5*,2,4,0,13,nt
CCCNC(=O)C(=O)Nc1ccc2c(c1)N(S(=O)(=O)c1cccs1)CCC2,-2,-1,4,-5,-4,-18
CN1CCN(C(=O)c2ccc(-c3cccs3)s2)CC1,-1,1,9,2,36*,nt
Cc1cc(NC(=O)c2ccc(Cl)cc2Cl)no1,0,5,12*,3,12,-13
O=C(c1ccccn1)N1C[C@@H]2[C@H](c3ccccc31)[C@@H](CO)N2C(=O)CC1CC1,nt,nt,nt,nt,nt,-5
C[C@H]1CN([C@@H](C)CO)C(=O)c2cc(Br)cnc2O[C@H]1CN(C)Cc1ccncc1,nt,nt,nt,nt,nt,7
CC(=O)Nc1ccc(C(=O)Nc2ccc3c(c2)OCO3)cc1,-1,0,6,1,nt,-2
C[n+]1c(-c2ccccc2)sc([S-])c1-c1ccccc1,-1,0,0,0,44*,nt
O=C(Cc1ccccc1)Nc1nnc(-c2ccco2)s1,-1,-1,4,2,nt,48*
COc1ccc(CCC(=O)Nc2ccc(-c3noc(-c4ccc(OC)c(OC)c4)n3)cc2)cc1,-1,-2,4,0,nt,43*
c1ccc(COc2cccc(CNCc3ccccn3)c2)cc1,0,2,5,0,5,nt
Cc1noc(C)c1S(=O)(=O)N(C)C[C@H]1Oc2ccc(NS(=O)(=O)c3cn(C)cn3)cc2CC(=O)N([C@H](C)CO)C[C@@H]1C,nt,nt,nt,nt,nt,-5
COC(=O)CCC(=O)OC1(C)C(=O)C=C2C=C(C3CC3)N(CCc3c[nH]c4ccccc34)C=C2C1=O (stereo not given),0,6.3*,1,0,-2,6
CC(C)c1[nH]nc2c1C(C1C=CCCC1)C(C#N)=C(N)O2 (stereo not given),-1,2,0,0,46*,nt
CN(C)CC(=O)N[C@H]1CC[C@@H](CCNS(=O)(=O)c2ccccc2)O[C@@H]1CO,nt,nt,nt,nt,nt,1
Cc1ccc(NC(=O)c2ncc(Cl)c(Cl)c2Cl)cc1C,0,5.9*,5,0,8,-2
c1ccc(CCn2nnnc2CN2CCCc3ccccc32)cc1,0,5.8*,1,0,nt,4
O=C(CC(SCCO)c1ccc2c(c1)OCO2)c1cccs1 (stereo not given),-2,5,7,1,42*,84*
SMILES,ssDAF12 agonist,hcDAF12 agonist,hgDAF-12 ag,DAX1 inh,Wnt bcat act,esBAF inh
CN1CCN(c2ccc(S(=O)(=O)N3CCCCC3)cn2)CC1,-2,-1,0,0,nt,nt
Nc1[nH]c(C(=O)c2ccc(Cl)cc2)c(-c2ccc(Br)cc2)c1C(=O)NCCc1c[nH]c2ccccc12,1.0*,2,0,0,-3,nt
COc1ccc(NC(=O)Nc2ccc3c(c2)C(=O)N([C@H](C)CO)C[C@@H](C)[C@@H](CN(C)CC2CCCCC2)O3)cc1,nt,nt,nt,nt,nt,2
COc1ccc(OC)c2sc(N3CCc4ccccc4C3)nc12,-1,0,1,-1,7,nt
CCOc1cc2c(C#N)c(N3CCCCC3)nc(N)c2c(N)n1,-1,0,2,1,nt,54*
C[C@H]1CN([C@@H](C)CO)C(=O)c2cc(C3=CCCC3)cnc2O[C@@H]1CN(C)Cc1ccc(F)cc1,nt,nt,nt,nt,nt,-1
c1ccc2oc(SCc3cn4ccccc4n3)nc2c1,-1,5.9*,10,3.7*,?,nt
O=C(/C(C=Nc1cccc(C(F)(F)F)c1)=C(/O)c1ccco1)C(F)(F)F,0,3,6,1,nt,nt
Cc1nnc(NC(=O)c2ccc(-c3ccc(Cl)cc3)o2)s1,-1,-2,-2,1,-2,16
CC(=O)c1cnc2cc(-c3ccccc3)nn2c1C,0,1,5,2,nt,?
CO[C@@H]1CN(C)C(=O)c2cc(NC(=O)c3cc(C)on3)ccc2OC[C@H](C)N(C(C)=O)C[C@@H]1C,nt,nt,nt,nt,nt,1
CC(C)c1ccc2[nH]c3c(c2c1)[C@@H]1CCN2C(=O)CCC[C@H](C3)[C@H]12,-1,-1,3,1,15,81*
OC[C@H]1[C@H](c2ccc(C#CC3(O)CCCC3)cc2)[C@H]2CN(Cc3cncnc3)CCCCN21,nt,nt,nt,nt,nt,-6
O=C(O)c1nn(Cc2nc3ccccc3o2)c(=O)c2ccccc12,0,5.9*,-1,0,1,-1
COCC(=O)Nc1ccc2c(c1)C(=O)N(C)C[C@H](OC)[C@H](C)CN(Cc1cccc(F)c1)[C@H](C)CO2,nt,nt,nt,nt,nt,-2
CCN(CC)CCCNC(=O)C1CCN(c2ncnc3c2sc2cccc(F)c23)CC1,1.0*,2,0,1,2,nt
C[C@@H]1CN([C@@H](C)CO)C(=O)c2cc(NS(=O)(=O)c3ccc(F)cc3)ccc2O[C@@H](C)CCCCO[C@H]1CN(C)C,nt,nt,nt,nt,nt,0
C[C@H]1CN([C@@H](C)CO)C(=O)c2cccc(NC(=O)c3ccncc3)c2O[C@H]1CN(C)C(=O)NC1CCCCC1,nt,nt,nt,nt,nt,4
COc1ccc(-c2csc(Nc3ccc(S(N)(=O)=O)cc3)n2)cc1,-1,-1,-1,-1,-2,7
O=C(CNS(=O)(=O)c1cccs1)N1CCCCC1,-1,0,0,0,15,12
Nc1ccc2nc(COc3ccccc3)[nH]c2c1,0,6.5*,10,1,10,5
CC(C)NC(=O)N1C[C@@H]2[C@H](c3ccccc31)[C@@H](CO)N2C(=O)c1ccccc1F,nt,nt,nt,nt,nt,-2
Cc1cccc(NC(=S)N/N=C/c2c[nH]c3ccccc23)c1,0,0,14*,0,10,88*
CO[C@@H]1CN(C)C(=O)c2cc(NC(=O)C3CCC3)ccc2OC[C@H](C)N(Cc2cccnc2)C[C@@H]1C,nt,nt,nt,nt,nt,-13

# Compound activity: PubChem BioAssay, several laboratories
